{"source": "PubChem BioAssay AID463173", "about": "(ICCB-Longwood Screening Facility, Harvard Medical School, 2010)", "note": "Hit rate of the full screen: of about 52,000 compounds, about 1,700 (3.3%) were called active. The list comes from a sample in which actives are over-represented; it also holds similar structures and randomly drawn compounds. A number with no mark means an inactive call. No stated cut-off is given here; in the data, active means survival mostly below about 52% (no sharp cut-off); inactive means mostly above about 56%."}
{"system": "Wild type", "assay": "growth inhibition of S. aureus wild type versus tarO mutant, primary screen, teichoic acid synthesis inhibitors, RN4220, OD600 (AID 463173)", "settings": "S. aureus RN4220 wild type/DeltatarO growth, OD600, 18 h, stronger effect = lower value, screened at 18.75 µg/mL (by protocol)"}
{"molecule": "Cc1ccc(C)c(N2CCN(C(=O)C3CCCN(Cc4nc(-c5cccc(Cl)c5)oc4C)C3)CC2)c1", "note": "(stereo unspecified)", "survival": "81%"}
{"molecule": "CCOc1ccc(S(=O)(=O)N(C(C)=O)c2ccc3oc(C)c(C(=O)OC)c3c2)cc1", "survival": "130%"}
{"molecule": "O=C(CSc1nc2ccccc2c(=O)n1Cc1ccco1)Nc1ccccc1", "survival": "106%"}
{"molecule": "c1ccc(Cn2nnnc2C(c2cccnc2)N2CCN(c3ccccc3)CC2)cc1", "note": "(stereo unspecified)", "survival": "113%"}
{"molecule": "CCCN1CCN(CCCNC(=O)c2ccc3c(c2)sc2nc(-c4ccc(C)cc4)cn23)CC1", "survival": "20%"}
{"molecule": "CCCOC(=O)c1ccc(Nc2nc3ccccc3nc2-n2nc(C)cc2C)cc1", "survival": "32%"}
{"molecule": "CCOc1ccc(-c2nnc(SCC(=O)Nc3cccc(OC)c3)nc2-c2ccc(OCC)cc2)cc1", "survival": "-3% (active)"}
{"molecule": "Cc1ccc(CCNC(c2ccc(F)cc2)c2nnc(-c3ccccc3Cl)o2)cc1", "note": "(stereo unspecified)", "survival": "0% (active)"}
{"molecule": "CCc1ccc(NC(=O)c2ccc3oc(=O)n(Cc4ccccc4)c3c2)cc1", "survival": "1% (active)"}
{"molecule": "Cc1ccc(OCC(=O)OCc2cc(=O)n3nc(C4CCCCC4)sc3n2)cc1C", "survival": "79%"}
{"molecule": "CCOc1ccc(CCNC(=O)Cn2c(C)c3cnn(-c4ccccc4)c(=O)c3c2C)cc1", "survival": "95%"}
{"molecule": "Cc1nc2ccn(Cc3cccs3)c(=O)c2cc1C(=O)NCc1ccc(Br)cc1", "survival": "82%"}
{"molecule": "CCc1ccc(NC(=O)CCn2cnc3ccccc3c2=O)cc1", "survival": "72%"}
{"molecule": "CCOCCc1nn2c(=O)cc(COC(=O)c3ccc4c(c3)OCO4)nc2s1", "survival": "133%"}
{"molecule": "CCOc1ccc(NC(=O)CSc2nnc3scc(-c4ccccc4)n23)cc1", "survival": "48%"}
{"molecule": "COC(=O)CSc1n[nH]c(CNc2cccc(C)c2)n1", "survival": "108%"}
{"molecule": "CC(C(=O)NCc1ccccc1)n1ccc2cc(S(=O)(=O)N3CCCC3)ccc21", "note": "(stereo unspecified)", "survival": "-3% (active)"}
{"molecule": "COc1cc(-c2nc(-c3ccccc3)c(-c3ccc(Br)cc3)[nH]2)cc(OC)c1O", "survival": "5% (active)"}
{"molecule": "COc1ccccc1N1CCN(C(=O)c2cnn(-c3ccc(F)cc3F)c2C2CCNCC2)CC1", "survival": "0% (active)"}
{"molecule": "Cc1ccc(C(C)C)c(OCC(O)CN2CCN(c3ccccc3F)CC2)c1", "note": "(stereo unspecified)", "survival": "-3% (active)"}
{"molecule": "CCNS(=O)(=O)c1ccc(S(=O)(=O)N(Cc2ccccn2)C2CCCCC2)cc1", "survival": "107%"}
{"molecule": "c1ccc(OCCn2c(COc3ccccc3)nc3ccccc32)cc1", "survival": "-15% (active)"}
{"molecule": "CC1CCN(S(=O)(=O)c2ccc3c(c2)N(CC(=O)NCCN(C)C)C(=O)CO3)CC1", "survival": "76%"}
{"molecule": "Cc1cccc(C)c1OCCn1c(C2CC(=O)N(Cc3ccc(F)cc3)C2)nc2ccccc21", "note": "(stereo unspecified)", "survival": "-4% (active)"}
{"molecule": "Cc1ccc(NC(=O)c2c(NC(=O)Cc3ccccc3)sc3c2CCCC3)cc1", "survival": "49%"}
{"molecule": "Cc1cn(C)c(CC(=O)N2CCN(c3ccccc3F)CC2)c1C(=O)O", "survival": "69%"}
{"molecule": "COC(=O)c1nnn(-c2cccc(C)c2)c1C(=O)OC", "survival": "77%"}
{"molecule": "CC1=NN(C(C#N)c2ccccc2)C(C)(C)C1", "note": "(stereo unspecified)", "survival": "113%"}
{"molecule": "CCCCN(CC)C(=O)Cn1ncc2c3ccccc3n(CCC)c2c1=O", "survival": "98%"}
{"molecule": "CCCCNC(=O)CSc1nc2ccccc2nc1Cc1ccc(C)cc1", "survival": "72%"}
{"molecule": "Cc1ccc2nc(-c3ccccn3)c(Nc3ccccc3C)n2c1", "survival": "18% (active)"}
{"molecule": "O=C(Nc1cccc(C(=O)OCc2cc(=O)n3nc(C4CC4)sc3n2)c1)c1ccc(F)cc1", "survival": "81%"}
{"molecule": "CC(C)(C)OC(=O)N1CCC(c2nnc(SCc3cccc(Cl)c3)o2)CC1", "survival": "0% (active)"}
{"molecule": "N#CC(C#N)C(CC(=O)c1ccccc1)c1ccc2c(c1)OCO2", "note": "(stereo unspecified)", "survival": "111%"}
{"molecule": "Cc1cc(C)c(Cn2c3ccccc3c3cnn(CC(=O)N4CCCCCC4)c(=O)c32)c(C)c1", "survival": "1% (active)"}
{"molecule": "CCOc1ccc(-c2cc3nc(C4CCN(C(=O)OC(C)(C)C)CC4)c(C(=O)Nc4c(C)cccc4C)cn3n2)cc1", "survival": "86%"}
{"molecule": "COc1ccc(-n2c(=O)c3ccccc3n(Cc3cccc(C)c3)c2=O)cc1", "survival": "75%"}
{"molecule": "O=C(NCc1ccccc1)C(=O)NCC(c1cccnc1)N1CCN(c2ccccc2)CC1", "note": "(stereo unspecified)", "survival": "82%"}
{"molecule": "CCN(C(=O)CCS(=O)(=O)c1ccc2c(c1)oc(=O)n2C)c1ccc(OC)cc1", "survival": "70%"}
{"molecule": "Cc1ccccc1-c1nnc(CN2CCN(c3cc(Cl)ccc3C)CC2)o1", "survival": "86%"}
{"molecule": "COc1ccc(CNC(=O)Cc2c(C)c3cc4c(C)coc4cc3oc2=O)cc1", "survival": "88%"}
{"molecule": "COc1cccc(OC)c1C(=O)Nc1cccc(-c2cn3ccsc3n2)c1", "survival": "72%"}
{"molecule": "Fc1ccc(-c2nc(Nc3cccc(C(F)(F)F)c3)nc3c2COc2ccccc2-3)cc1", "survival": "56%"}
{"molecule": "Fc1ccc(Nc2c3c(nc4ccccc24)CCC3)cc1", "survival": "70%"}
{"molecule": "CCc1ccc(OCC(=O)Nc2ccc3oc(-c4ccc(OC)cc4)nc3c2)cc1", "survival": "79%"}
{"molecule": "Cc1nc(-c2ccccc2)sc1CCNC(=O)C(=O)Nc1ccc(F)c(Cl)c1", "survival": "1% (active)"}
{"molecule": "Cc1ccc(CNC(=O)CSc2nc3n[nH]c(C)c3c(=N)n2-c2ccccc2Cl)cc1", "survival": "83%"}
{"molecule": "Cc1ccc(NC(=O)Cn2nc(C)n3cccc3c2=O)c(C)c1", "survival": "95%"}
{"molecule": "CCCn1c(N2CCN(CC(=O)Nc3ccc(Cl)cc3)CC2)nc2ccccc21", "survival": "118%"}
{"molecule": "CC1=C(C(=O)Nc2ccccc2)C(c2ccc(Br)cc2)n2nc(CCCO)nc2N1", "note": "(stereo unspecified)", "survival": "79%"}
{"molecule": "COc1ccc(CNC(=O)c2cc3oc4ccccc4c3n2C)cc1OC", "survival": "64%"}
{"molecule": "CC(=O)Nc1cccc(NC(=O)c2c(-c3ccccc3)c(-c3ccccc3)nn(C)c2=O)c1", "survival": "85%"}
{"molecule": "COc1ccc(-c2noc(Cn3c(=O)c4ccccc4n(CC(=O)Nc4cccc(OC)c4)c3=O)n2)cc1", "survival": "82%"}
{"molecule": "O=C(NCc1ccccc1)C1CCN(c2ncnc3c2nc2n3CCCCC2)CC1", "survival": "82%"}
{"molecule": "O=C(NCCc1ccc(F)cc1)C(=O)NCC(c1ccco1)S(=O)(=O)c1cccs1", "note": "(stereo unspecified)", "survival": "53%"}
{"molecule": "CCc1cnc2c(c1SCC(=O)NCc1ccc(C)cc1)c(=O)n(C)c(=O)n2C", "survival": "67%"}
{"molecule": "COc1cc2c(-c3ccccc3Cl)nc3c(c(C)nn3-c3ccccc3)c2cc1OC", "survival": "73%"}
{"molecule": "CCOc1ccc(S(=O)(=O)NCCc2sc(-c3ccc(C)cc3)nc2C)cc1", "survival": "73%"}
{"molecule": "CN(C)CCn1c2c(c(SCC(=O)Nc3ccc(F)cc3F)nc1=O)CCC2", "survival": "83%"}
{"molecule": "Cc1ccc(Cn2c(CO)cnc2SCC(=O)Nc2ccc(C)c(Cl)c2)cc1", "survival": "-6% (active)"}
{"molecule": "CCOc1ccc(-c2cc(NC(=O)Nc3ccccc3Cl)c(C(=O)OC)s2)cc1", "survival": "50%"}
{"molecule": "CC(=O)Nc1ccc(OCC(O)CN2CCN(c3ccc(C)c(Cl)c3)CC2)cc1", "note": "(stereo unspecified)", "survival": "98%"}
{"molecule": "Oc1ccccc1-c1nc(/C=C/c2ccccc2Cl)no1", "survival": "81%"}
{"molecule": "CCOc1cccc(C(=O)Nc2ccc(-c3nc4cc(C)cc(C)c4o3)cc2)c1", "survival": "82%"}
{"molecule": "CCOC(=O)C1CCCN(S(=O)(=O)c2ccc3[nH]c(=O)oc3c2)C1", "note": "(stereo unspecified)", "survival": "88%"}
{"molecule": "Cc1ccc(Cl)cc1N1CCN(C(=O)c2ccc3c(Cl)c4c(nc3c2)CCCC4)CC1", "survival": "29%"}
{"molecule": "CCCCNC(=O)c1cccc(-n2c(C)nc3cccnc32)c1", "survival": "73%"}
{"molecule": "CC(C)CCNC(=O)c1cccc(-n2cnc3cccnc32)c1", "survival": "136%"}
{"molecule": "Cc1nn(-c2ccc(F)cc2)c(-n2cccc2)c1C(=O)NCCc1ccc(Cl)cc1", "survival": "54%"}
{"molecule": "COc1ccc(CNC(=O)c2cc3sccc3n2CC(=O)c2ccccc2)cc1", "survival": "110%"}
{"molecule": "Cc1ccccc1OC(=O)c1cc(-c2ccc3c(c2)OCCO3)on1", "survival": "-6% (active)"}
{"molecule": "Cc1cccc(C(=O)n2nc(-c3cccnc3)nc2NCc2ccccc2)c1", "survival": "106%"}
{"molecule": "CCOC(=O)c1c(Nc2ccc(OCC)cc2)nnc(-c2ccccc2)c1-c1ccccc1", "survival": "2% (active)"}
{"molecule": "CCOC(=O)c1noc2ncnc(N3CCN(c4cccc(Cl)c4)CC3)c12", "survival": "75%"}
{"molecule": "Cc1ccc(-n2nc(C(=O)N3CCN(c4cc(C)ccc4C)CC3)c3c4ccccc4n(C)c3c2=O)cc1", "survival": "79%"}
{"molecule": "O=C(NCC(c1ccco1)S(=O)(=O)c1ccc(Cl)cc1)c1ccc(C(F)(F)F)cc1", "note": "(stereo unspecified)", "survival": "-1% (active)"}
{"molecule": "Cc1cc(=O)c2cc(C(=O)Nc3ccc(F)cc3)ccc2[nH]1", "survival": "87%"}
{"molecule": "CC(=O)c1ccc(NC(=O)C2CCC(CNS(=O)(=O)c3cccs3)CC2)cc1", "note": "(stereo unspecified)", "survival": "60%"}
{"molecule": "CCOc1ccc(-c2c(C)nn3c(C)c(C(=O)NC(C)c4ccccc4)cnc23)cc1OCC", "note": "(stereo unspecified)", "survival": "75%"}
{"molecule": "Fc1ccc(CNc2nc(-c3ccc(Cl)cc3)cc(C(F)(F)F)n2)cc1", "survival": "-5% (active)"}
{"molecule": "CCOC(=O)CSc1nc2c([nH]c3ccccc32)c(=O)n1-c1ccc(OCC)cc1", "survival": "80%"}
{"molecule": "COc1ccc(CNC(=O)Cn2nc3c(cc2=O)CCCC3)cc1", "survival": "64%"}
{"molecule": "CCC(=O)Nc1ccc(-c2nc3ncccc3o2)cc1C", "survival": "85%"}
{"molecule": "Cc1cccc(N2CCN(C(=O)c3cn(CC(C)C)c(=O)c4c3c3ccccc3n4C)CC2)c1C", "survival": "89%"}
{"molecule": "CCOC(=O)c1ccc(NC(=O)C2CCCN(c3ccc(Sc4ccc(C)cc4)nn3)C2)cc1", "note": "(stereo unspecified)", "survival": "80%"}
{"molecule": "Cn1c(=O)cc(OCC(=O)NCc2ccc(F)cc2Cl)c2ccccc21", "survival": "117%"}
{"molecule": "CCOC(=O)c1c(NC(=O)c2ccc(OC)cc2)sc2c1CCCCC2", "survival": "7% (active)"}
{"molecule": "CCc1ccc(Nc2nnc(-c3cc4cc(OC)ccc4oc3=O)s2)cc1", "survival": "138%"}
{"molecule": "COc1ccc(Nc2ncnc3c2cnn3-c2ccc(C)cc2)cc1Cl", "survival": "133%"}
{"molecule": "COc1ccc(NC(=O)C2=C(C)Nc3ncnn3C2c2cccn2C)cc1", "note": "(stereo unspecified)", "survival": "85%"}
{"molecule": "FC(F)(F)c1ccc(-c2noc(-c3ccccc3Br)n2)cc1", "survival": "89%"}
